# Source: PubChem (National Center for Advancing Translational Sciences (NCATS))
# FBPA Giardia inh – qHTS Assay for Inhibitors of Fructose-1,6-bisphosphate Aldolase from Giardia Lamblia | A8B2U2 | purified Giardia FBPA | Potency, µM (top dose mostly 59.6 µM), for the others: at the top dose activity, negative = inhibition, hits mostly inhibitors | 0.71% of 290,000 active; further: potency means the concentration at half of the fitted maximal effect; nearly all actives have a fitted effect of over 55% in size
# Target sequence (A8B2U2 whole entry, looked up): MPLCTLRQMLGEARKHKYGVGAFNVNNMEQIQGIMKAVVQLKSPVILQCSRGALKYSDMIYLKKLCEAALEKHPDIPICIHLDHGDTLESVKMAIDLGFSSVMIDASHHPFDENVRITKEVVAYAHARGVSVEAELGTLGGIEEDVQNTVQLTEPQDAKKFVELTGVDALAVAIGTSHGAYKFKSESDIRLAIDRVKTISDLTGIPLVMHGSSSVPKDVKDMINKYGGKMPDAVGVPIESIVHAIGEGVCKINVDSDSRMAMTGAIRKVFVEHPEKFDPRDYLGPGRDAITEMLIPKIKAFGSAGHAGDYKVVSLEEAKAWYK
#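 40 nM FBPA preincubated 10 min at RT with compound (up to 57.5 uM final), then substrate plus GAPDH/TPI/NAD/arsenate coupling and diaphorase/resazurin added. Fluorescence read after 20 min at RT, 525/598 nm.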
# VACV Venus inh – qHTS for Stage-Specific Inhibitors of Vaccinia Orthopoxvirus: Venus Reporter Primary qHTS; Vaccinia virus Venus reporter expression, fluorescence; Potency, µM (titrated, usually from 36.5 µM), for the others: top-dose activity change, negative = inhibition, actives largely listed as inhibitors; 0.46% of 330,000 active; AID 720580, 2013; calls by dose curve; tested in A549 cells; further: potency means the concentration at half of the fitted maximal effect; nearly all actives have a fitted effect of over 30% in size
# HCV inhibitor – qHTS Assay for Inhibitors of Hepatitis C Virus (HCV); Huh7.5.1 HCVcc-Cre infection, luciferase reporter, 44 h; Potency, µM (titrated, usually from 41.8 µM), for the others: at the highest dose activity change, negative = inhibition, actives largely listed as inhibitors; 3.4% of 340,000 active; AID 651820, 2012; further: potency means the concentration at half of the fitted maximal effect
#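 A cell-based infection assay in which seeded cells (1,000 per well) receive test compound after 4 h, are inoculated with HCVcc-Cre at approximately 0.5 moi, and are incubated 44 h before luminescence detection.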
# Vaccinia mCherry – qHTS for Stage-Specific Inhibitors of Vaccinia Orthopoxvirus: mCherry Reporter Primary qHTS; AID 720579, 2013; Vaccinia virus mCherry reporter infection, fluorescence; Potency, µM (top dose mostly 36.5 µM), for the others: at the highest dose activity change, negative = inhibition, usual class: inhibitors; 0.63% of 310,000 active; calls by dose curve; tested in A549 cells; further: potency means the concentration at half of the fitted maximal effect; nearly all actives have a fitted effect of over 35% in size
# HCMV antiviral – qHTS Assay for inhibitors of the human cytomegalovirus (HCMV) | HFF cells, HCMV-luciferase reporter, 72 h; active compounds read low | activity change, negative = inhibition, % at 57.5 µM | 4.5% of 410,000 active | AID 1259415, 2018; in the data active means activity change below about -60%; inconclusive means no clear call, values can overlap the other calls; inactive means above about -39%
#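 Screen run at 2 compound doses on HFFs infected with reporter HCMV, MOI 1 PFU/cell. Luciferase activity from cell lysates at 72 h post infection gave inhibition relative to buffer-only and Salinomycin wells.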
# FMDV antiviral – High Throughput Screening for Foot and Mouth Disease Virus Antivirals; FMDV antiviral cell-based qHTS; Potency, µM (titrated, usually from 57.9 µM), for inactives: at the top dose activity change, negative = inhibition, usual class: inhibitors; 1.2% of 410,000 active; calls by dose curve; tested in HEK293T cells; further: read-out not given here; potency means the concentration at half of the fitted maximal effect; nearly all actives have a fitted effect of over 45% in size
# Starred values were filed as active, the others as inactive; i = inactive; ? = inconclusive; · = no result given; [ ] = another dose, or the depositor's remark. Hits are enriched below; roughly 7.5% of the tested compounds scored in any of these assays. Unless noted, the call rests on the fitted dose curve; in most records, active means well fitted curve in the direction sought with a large enough effect; inconclusive means small, poorly fitted or top-dose-only effect, or another doubt; inactive means no such curve, though single readings can be large; an effect the other way counts as inactive or inconclusive. On the % scale 0 is the no-effect control and ±100 the full control effect.
SMILES,FBPA Giardia inh,VACV Venus inh,HCV inhibitor,Vaccinia mCherry,HCMV antiviral,FMDV antiviral
CC(=O)[C@@]1(O)CC[C@H]2[C@@H]3C[C@H](C)C4=CC(=O)CC[C@]4(C)[C@H]3CC[C@@]21C,4%,-18%,?,-24%,?,28µM*
O=C(Nc1ccc([N+](=O)[O-])cc1)Nc1ccon1,·,-13%,-1%,-6%,-86*,-22%
Cc1cc(C(=O)c2ccccc2)c(NC(=O)CN2CCOCC2)s1,1%,-12%,-3%,-22%,-6,-9%
O=C(CSc1nc(-c2ccc(Cl)cc2)cs1)Nc1cccc([N+](=O)[O-])c1,2%,-26%,13µM*,-28%,-27,5%
Oc1ccc(CNc2ccc(F)cc2)c2cccnc12,0%,·,?,·,-14,-28%
O=C(CCN1C(=O)/C(=C/c2ccccc2)SC1=S)NC1CCS(=O)(=O)C1 (centres undefined),·,-6%,-3%,-8%,?,-3%
O=C(NC1CC1)c1cccc(NC(=O)C2CCCC2)c1,·,0%,-1%,i,-31,-12%
Cc1csc(SCC(=O)N2CCN(S(=O)(=O)c3ccccc3)CC2)n1,4%,-12%,2%,-27%,-27,-21%
O=C(Nc1nnc(-c2ccco2)o1)c1ccc([N+](=O)[O-])s1,?,?,8.9µM*,?,-38,21%
COc1ccc(N2CCOCC2)c(NC(=O)c2ccc(Br)o2)c1,·,-20%,·,-10%,-81*,?
O=C(CNC(=O)c1ccc(OC(F)F)cc1)Nc1cccc(S(=O)(=O)N2CCCC2)c1,·,-6%,?,-28%,-28,12%
Nc1nc(=S)c2ncn([C@@H]3O[C@H](CO)[C@@H](O)[C@H]3O)c2[nH]1,·,?,2.2µM*,?,-89*,-30%
COc1ccc(OCCOC(=O)c2cc(S(=O)(=O)N3CCOCC3)c(Cl)cc2Cl)cc1,·,-14%,?,-1%,-12,40µM*
CN(C)CC(=O)N1[C@@H]2c3ccc(C4=CCCCC4)c(=O)n3C[C@H]1[C@H](CO)[C@H]2C(=O)NCC1CC1,·,·,·,·,-16,·
O=C(CSc1nc2ccccc2c(=O)n1CC1CCCO1)NCC1CCCO1 (centres undefined),4%,·,13%,·,8,-7%
Cc1ccc(C(=O)NCC(=O)NC2CCCCCC2)cc1,2%,-22%,-4%,-24%,-97*,55%
CCN(CC)S(=O)(=O)c1ccc(NC(=O)CN(c2ccccc2)S(=O)(=O)N(C)C)cc1,·,-1%,·,-11%,-89*,-23%
CC(=O)Nc1ccc(C(=O)Nc2nc(-c3ccccn3)cs2)cc1,?,·,-11%,·,-9,-15%
COc1ccc(C(=O)c2sc(Nc3ccccc3)c(C(=O)Nc3ccc(OC)c(OC)c3)c2N)cc1,-11%,-22%,-2%,-30%,-4,-9%
C=CCc1cc(C)ccc1OCCOCCn1ccnc1,?,-15%,?,-3%,-63*,0%
N#Cc1ccc(C(=O)Nc2cc(S(=O)(=O)Nc3ccc(Cl)cc3)ccc2N2CCCCC2)cc1,6%,-25%,?,-2%,?,50%
Cc1cc(N2CCCC2=O)ccc1S(=O)(=O)NCCOc1ccccc1,5%,-5%,?,-13%,-68*,-1%
CCOC(=O)c1ccc(NC(=S)N(CCCN2CCN(C)CC2)Cc2cccs2)cc1,6%,-17%,?,-14%,8,9%
O=C(Nc1ccc2oc(-c3cc(Br)ccc3Cl)nc2c1)c1cc2ccccc2o1,·,-10%[7.34 µM],·,-14%[7.34 µM],26,-15%
CC(=NCCc1ccccc1)c1c(O)[nH]c(=O)[nH]c1=O,7%,-16%[7.34 µM],2%,-1%[7.34 µM],6,6%
SMILES,FBPA Giardia inh,VACV Venus inh,HCV inhibitor,Vaccinia mCherry,HCMV antiviral,FMDV antiviral
CCOC(=O)N1CCC(NC(=O)c2ccc(CO)c(C(=O)NC3CCN(C(=O)OCC)CC3)c2)CC1,-2%,-10%,9%,i,18,-4%
Cc1nn(Cc2c(F)c(F)c(F)c(F)c2F)c(C)c1NC(=O)c1ccc(COc2ccccc2Cl)cc1,-1%,-5%,2%,-13%,-5,-25%
CC1(C(=O)Nc2cccc(OC(F)(F)F)c2)Cc2c(-c3ccc4c(c3)OCO4)ccnc2O1 (centres undefined),·,-17%,·,-14%,-60*,-1%
Cc1ccc(NC(=O)Cc2n[nH]c(=O)c3ccccc23)cc1S(=O)(=O)N1CCCCCC1,·,-29%,10µM*,-21%,-69*,-14%
O=C(c1ccc2c(c1)N(Cc1cccc(Cl)c1)C(=O)c1ccccc1S2(=O)=O)N1CCCC1,·,-3%,·,-6%,?,-1%
COc1ccc(S(=O)(=O)NC(C(=O)NCCc2ccccn2)C(C)C)cc1 (centres undefined),2%,-4%,21%,-12%,-66*,-4%
Cc1cccc(-c2nc3ccccc3n2Cc2ccccc2)c1,·,-8%,·,6%,-19,-29%
O=[N+]([O-])c1ccc2c(c1)C(=NO)c1cc(Cl)c(Cl)cc1-2,·,-11%,11µM*,i,?,0%
CCOC(=O)c1c(C)[nH]c(C)c1C(=O)Cn1nnc(-c2ccccc2C)n1,1%,·,?,·,-25,-12%
Cc1ccc(S(=O)(=O)OCC2CN3C(CCC(C)C3c3ccc(Br)cc3)C(=O)O2)cc1 (centres undefined),-3%[12.9 µM],·,·,·,·,·
CC(=O)N(C)Cc1ccc(C(=O)CCl)cc1,-19%,-10%,?,i,-22,?
Cc1cc(C(=O)CSc2nnc(-c3ccco3)o2)c(C)n1C,·,-15%,11µM*,?,-16,19%
O=C(CSc1nc2nccnc2c(=O)n1CCc1c[nH]c2ccccc12)Nc1ccc(F)cc1,·,-17%,·,-22%,-63*,-3%
CCOc1ccc(C2c3[nH]c4ccccc4c3CCN2C(=O)Cc2cccc(OCC)c2OCC)cc1 (centres undefined),·,-21%,·,-24%,16,-5%
CC(C)(C)c1ccc(OCCC(=O)Nc2cccc(S(=O)(=O)NC3=NCCCCC3)c2)cc1,·,-21%,14µM*,-21%,-60*,?
Cc1cccc2sc(N(CCN(C)C)C(=O)c3ccc4c(c3)OCCO4)nc12,·,-5%[7.34 µM],·,-2%[7.34 µM],-1,-2%
COC(=O)COc1ccc(-c2nnc(Nc3ccc(O)cc3)c3ccccc23)cc1,·,-3%,·,-14%,-107*,?
O=C(COC(=O)CNC(=O)c1ccc([N+](=O)[O-])o1)Nc1ncc(C(F)(F)F)cc1Cl,·,·,2.8µM*,·,-13,-5%
CCOc1ccc(-c2cccc(NS(=O)(=O)c3ccc([N+](=O)[O-])cc3)c2)nn1,·,-21%,14%,?,-12,20%
COC(C[C@@H](O)C[C@H](O)COCc1ccccc1)OC,7%,-15%,-8%[8.37 µM],?,-2,-6%
N#Cc1cccc(NC(=O)c2cc(C3CCCCN3C(=O)c3ccccc3)on2)c1 (centres undefined),·,-5%,·,3%,?,-21%
O=C(O)CSCC(=O)Nc1ccc(Cl)cc1C(F)(F)F,8%,-1%,4%,i,-2,7%
